This passage reports Potency results from PubChem BioAssay (Tox21).

The nature of assay [1]: Nuclear factor erythroid 2-related factor 2/antioxidant responsive element (Nrf2/ARE) small molecule agonists: qHTS cell viability counter screen in human keratinocytes (AID 1919968; active = well fitted curve in the direction sought with a large enough effect in the repeat runs; an effect the other way counts as inactive or inconclusive; also: nearly all actives have a fitted effect of over 55% in size; also: potency is read from the fitted curve at half-maximal effect). The method in brief:
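Parallel cytotoxicity read: KeratinoSens HaCaT cells, compound treatment 23 h, viability by CellTiter-Fluor fluorescence 1 h post-reagent.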
(In general: Quantitative high-throughput screening tests each substance at several concentrations.)

Assay [2] is described as follows: Nuclear factor erythroid 2-related factor 2/antioxidant responsive element (Nrf2/ARE) small molecule agonists: luciferase reporter gene qHTS assay in human keratinocytes (AID 1919969; also: nearly all actives have a fitted effect of over 35% in size; also: potency is read from the fitted curve at half-maximal effect). (Reporter assays use an easily measured gene product as a stand-in for the process of interest.)
Assay [3] deals with Gonadotropin-releasing hormone receptor (Homo sapiens) (UniProt P30968). The experiment in a line: Human gonadotropin-releasing hormone receptor (GnRHR) small molecule agonists, calcium flux assay in GnRHR-HEK293 cells (AID 1920063). Also: nearly all actives have a fitted effect of over 35% in size. In outline:
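Calcium flux, agonist mode, human GnRHR stably integrated in HEK293; dye 1 h at 37 C before compound; Ex/Em=480/540 kinetic read, 3 min; 15 concentrations, triplicate.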

The target of assay [4] is KiSS-1 receptor (Homo sapiens) (UniProt Q969F8). The experiment in a line: Human kisspeptin (KISS1R) small molecule agonists, calcium flux assay in KISS1R-HEK293 cells (AID 1920064; active = well fitted curve in the direction sought with a large enough effect in the repeat runs; an effect the other way counts as inactive or inconclusive). In outline: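 Triplicate 15-concentration series were applied to dye-loaded human KISS1R HEK293 cells, and agonist-evoked calcium fluorescence was captured for 3 min.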
KiSS-1 receptor (Homo sapiens), sequence (Q969F8 whole entry, looked up): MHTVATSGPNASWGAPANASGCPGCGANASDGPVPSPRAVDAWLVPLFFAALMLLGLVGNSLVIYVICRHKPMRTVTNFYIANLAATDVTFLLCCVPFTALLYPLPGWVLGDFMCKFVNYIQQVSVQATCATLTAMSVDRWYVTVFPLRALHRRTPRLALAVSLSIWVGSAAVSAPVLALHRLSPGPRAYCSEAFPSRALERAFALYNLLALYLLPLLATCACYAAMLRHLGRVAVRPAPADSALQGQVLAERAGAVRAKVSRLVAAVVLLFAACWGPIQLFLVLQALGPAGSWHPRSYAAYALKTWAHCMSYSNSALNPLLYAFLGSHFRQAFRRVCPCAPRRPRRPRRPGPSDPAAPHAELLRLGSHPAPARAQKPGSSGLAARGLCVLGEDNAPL
For orientation: Calcium flux is commonly read through the fluorescence of an indicator in the cells.

Assay [5] can be described thus: G protein-coupled receptor (GPCR) small molecule agonists, calcium flux assay: HEK293 wild type cell line counter screen (AID 1920065). The method in brief:
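Non-specific calcium responders were flagged by adding DMSO-dissolved compounds to dye-loaded cells and reading 480/540 nm fluorescence each second for 3 min; ATP served as positive control.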

Assay [6] can be described thus: p53 small molecule agonists, cell-based qHTS assay with human liver microsomes (AID 1963577). The method in brief:
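Fluorescence of the beta-lactamase reporter in p53RE-bla cells, detected with LiveBLAzer substrate (2 h, room temperature, dark), served as the read-out after 16 h compound exposure at 37 C with human liver microsomes and NADPH, each 0.5 mg/mL final.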

A short description of assay [7]: p53 small molecule agonists, cell-based qHTS assay with rat liver microsomes (AID 1963578). In outline:
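Cells carrying a p53 response element–beta-lactamase reporter were plated and rested 5 h, then dosed with compound in DMSO plus rat liver microsomes and NADPH, each at 0.5 mg/mL final. After 16 h at 37 C, LiveBLAzer substrate was added for 2 h.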

Assay [8] is described as follows: p53 small molecule agonists, cell-based qHTS assay with human liver microsomes: qHTS cell viability counter screen (AID 1963579). Also: nearly all actives have a fitted effect of over 45% in size. In outline:
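Cytotoxicity counter screen: p53RE-bla, 4,000 cells/well; 5 h settle, 37 C/5% CO2; cpd + HLM 0.5 mg/mL + NADPH 0.5 mg/mL (final); 16 h, 37 C; CellTiter-Glo, 30 min RT, luminescence.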

Assay [9] is described as follows: p53 small molecule agonists, cell-based qHTS assay with rat liver microsomes: qHTS cell viability counter screen (AID 1963580). Also: nearly all actives have a fitted effect of over 45% in size. In outline: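 Luminescent ATP readout (CellTiter-Glo, 30 min at room temperature) reports viability of p53RE-bla HCT-116 cells after 16 h at 37 C with test compounds under metabolic activation by rat liver microsomes and NADPH at 0.5 mg/mL final each.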

The target in assay [10] is 5-hydroxytryptamine receptor 2A (Homo sapiens) (UniProt P28223). The experiment in a line: 5-hydroxytryptamine receptor 2A (HTR2A) small molecule antagonists, cell-based qHTS assay (AID 1963586). Also: nearly all actives have a fitted effect of over 45% in size. In outline: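 CHO cells stably expressing human HTR2A were plated for 18 h at 37 C, then loaded with calcium dye for 1 h. Compounds were preincubated 5 min at room temperature before DOI (4 nM solution) was added. Kinetic fluorescence was read for 3 min.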
5-hydroxytryptamine receptor 2A (Homo sapiens), sequence (P28223 whole entry, looked up): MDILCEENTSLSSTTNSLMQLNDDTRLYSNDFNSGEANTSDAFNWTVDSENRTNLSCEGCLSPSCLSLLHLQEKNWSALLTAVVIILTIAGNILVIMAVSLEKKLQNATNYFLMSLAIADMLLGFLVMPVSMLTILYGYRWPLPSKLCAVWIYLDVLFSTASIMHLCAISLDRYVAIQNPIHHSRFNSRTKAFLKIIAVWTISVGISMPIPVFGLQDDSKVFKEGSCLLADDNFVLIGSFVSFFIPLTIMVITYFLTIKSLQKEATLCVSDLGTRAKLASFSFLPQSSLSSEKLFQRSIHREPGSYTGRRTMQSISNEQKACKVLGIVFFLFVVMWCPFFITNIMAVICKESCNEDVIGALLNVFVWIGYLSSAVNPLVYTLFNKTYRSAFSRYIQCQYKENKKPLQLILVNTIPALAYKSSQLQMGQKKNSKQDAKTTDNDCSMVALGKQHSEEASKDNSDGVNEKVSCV

Assay [11] shares this target. Put plainly: 5-hydroxytryptamine receptor 2A (HTR2A) small molecule agonists, cell-based qHTS assay (AID 1963587). Also: nearly all actives have a fitted effect of over 30% in size. The method in brief:
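HTR2A-CHO cells, plated 18 h at 37 C/5% CO2, dye-loaded 1 h at 37 C; compounds in DMSO added by pin tool (agonist mode). Intracellular calcium flux read as kinetic fluorescence on FDSS over 2 min at 1 s intervals.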

The target in assay [12] is Muscarinic acetylcholine receptor M1 (Homo sapiens) (UniProt P11229). The experiment in a line: Cholinergic receptor muscarinic 1 (CHRM1) small molecule antagonists, cell-based qHTS assay (AID 1963588). Also: nearly all actives have a fitted effect of over 40% in size. Also: potency is read from the fitted curve at half-maximal effect. In outline:
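Compounds were tested at 15 concentrations in three independent runs. Dye-loaded CHRM1-CHO cells were exposed 5 min at room temperature before stimulation by acetylcholine added at 50nM. Intracellular calcium was read kinetically on FDSS for 3 min.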

The target is the same in assay [13]. Put plainly: Cholinergic receptor muscarinic 1 (CHRM1) small molecule agonists, cell-based qHTS assay (AID 1963589). Also: nearly all actives have a fitted effect of over 35% in size. The method in brief: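 qHTS, 15-point titration, 3 independent runs: compounds pin-transferred onto dye-loaded CHRM1-CHO cells (human M1), calcium fluorescence followed every second to detect agonism.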
Assay [14] deals with Beta-2 adrenergic receptor (Homo sapiens) (UniProt P07550). Put plainly: Adrenergic beta2 receptor (ADRB2) small molecule antagonists, cell-based qHTS assay (AID 1963592). Also: series mostly up to about 92 µM; nearly all actives have a fitted effect of over 50% in size. The method in brief:
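Assay format: CHO-ADRB2 cells, 18-20hr seeding at 37C/5% CO2, then compound plus 1nM isoproterenol agonist mix for 0.5hr RT. Homogeneous time-resolved fluorescence cAMP detection after 1hr, expressed as 665/615 nm ratio.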

For assay [15], the target named is D(2) dopamine receptor (Homo sapiens) (UniProt P14416). The experiment in a line: Dopamine D2 receptor (DRD2) small molecule agonists, cell-based qHTS assay (AID 1963594). Also: nearly all actives have a fitted effect of over 35% in size. The method in brief:
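HEK293 cells stably expressing DRD2 were cultured 24 h at 37 C, then given Ro20-1724 (0.1 mM final) and compounds for 10 min at room temperature. NKH477 (200nM) was then added for 30 min. cAMP was read by HTRF.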

For assay [16] the target is unchanged. Put plainly: Dopamine D2 receptor (DRD2) small molecule antagonists, cell-based qHTS assay (AID 1963595; active = well fitted inhibition curve with a large enough effect in the signal ratio in the repeat runs, with a control signal flat; the % refers to the signal ratio). In outline:
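HEK293 cells stably expressing DRD2, preincubated with 0.1 mM Ro20-1724 and compounds 10 min, were stimulated with 200 nM NKH477 plus 12 nM quinpirole for 30 min at room temperature; cAMP measured by HTRF (665/620 nm).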

Assay [17] in a line: cAMP Responsive Elements (CRE) small molecule agonists, cell-based qHTS assay (AID 1963590). The method in brief:
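Quantitative HTS for CRE agonists: HEK 293T CRE-bla cells, overnight plating, 3 h compound incubation at 37 C/5% CO2, then 2 h room-temperature LiveBLAzer B/G FRET substrate loading.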

A short description of assay [18]: cAMP Responsive Elements (CRE) small molecule antagonists, cell-based qHTS assay (AID 1963591; active = well fitted inhibition curve with a large enough effect in the signal ratio in the repeat runs, not every such curve was filed as active; the % refers to the signal ratio). The method in brief:
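Fluorescence intensity from cleaved LiveBLAzer B/G substrate (2 h, room temperature) quantified CRE-bla activity in HEK 293T cells exposed 3 h to compound with 0.25 uM final NKH477.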

Assay [19] is described as follows: p53 small molecule agonists, cell-based qHTS assay (AID 1963582; active = well fitted activation curve with a large enough effect in the signal ratio in the repeat runs, not every such curve was filed as active; the % refers to the signal ratio). In outline: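 Beta-lactamase reporter cells (p53RE-bla) treated with compounds for 16 h at 37 C; FRET substrate, 2 h, room temperature; fluorescence intensity.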
Assay [20] can be described thus: p53 small molecule agonists, cell-based qHTS assay: qHTS cell viability counter screen (AID 1963581). Also: nearly all actives have a fitted effect of over 45% in size. The method in brief:
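Multiplexed with the reporter read, a CellTiter-Glo step (30 min, room temperature) gauges ATP-based viability of HCT-116 p53RE-bla cells after 16 h compound incubation at 37 C.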

Values without a mark were called inactive. Records with an inconclusive call do not appear. Active and inactive are the calls of the source. Unless noted, calls follow the shape of the full dose curve.

Beta-2 adrenergic receptor (Homo sapiens), sequence (P07550 whole entry, looked up): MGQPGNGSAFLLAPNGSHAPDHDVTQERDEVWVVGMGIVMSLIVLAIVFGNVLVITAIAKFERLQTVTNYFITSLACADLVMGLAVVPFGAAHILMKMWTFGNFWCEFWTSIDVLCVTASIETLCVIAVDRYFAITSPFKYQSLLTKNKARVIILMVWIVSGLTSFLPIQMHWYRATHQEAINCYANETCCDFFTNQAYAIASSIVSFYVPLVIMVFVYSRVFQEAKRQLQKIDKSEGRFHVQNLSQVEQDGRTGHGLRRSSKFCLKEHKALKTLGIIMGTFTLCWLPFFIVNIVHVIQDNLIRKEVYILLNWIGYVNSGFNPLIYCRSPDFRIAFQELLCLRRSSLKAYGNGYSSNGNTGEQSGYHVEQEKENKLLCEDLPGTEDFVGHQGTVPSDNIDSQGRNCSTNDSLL
Muscarinic acetylcholine receptor M1 (Homo sapiens), sequence (P11229 whole entry, looked up): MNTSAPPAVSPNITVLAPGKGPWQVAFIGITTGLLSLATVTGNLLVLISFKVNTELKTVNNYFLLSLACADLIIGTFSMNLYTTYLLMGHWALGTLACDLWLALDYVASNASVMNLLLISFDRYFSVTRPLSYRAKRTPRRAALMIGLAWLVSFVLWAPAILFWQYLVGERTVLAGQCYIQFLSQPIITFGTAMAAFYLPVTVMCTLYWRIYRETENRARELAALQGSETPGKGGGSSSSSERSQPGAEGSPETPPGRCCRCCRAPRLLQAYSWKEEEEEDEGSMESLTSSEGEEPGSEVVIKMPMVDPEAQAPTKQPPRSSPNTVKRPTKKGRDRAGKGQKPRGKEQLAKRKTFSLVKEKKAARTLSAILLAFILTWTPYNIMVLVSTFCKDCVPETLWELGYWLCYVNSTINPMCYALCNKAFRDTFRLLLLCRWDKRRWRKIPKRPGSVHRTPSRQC
D(2) dopamine receptor (Homo sapiens), sequence (P14416 whole entry, looked up): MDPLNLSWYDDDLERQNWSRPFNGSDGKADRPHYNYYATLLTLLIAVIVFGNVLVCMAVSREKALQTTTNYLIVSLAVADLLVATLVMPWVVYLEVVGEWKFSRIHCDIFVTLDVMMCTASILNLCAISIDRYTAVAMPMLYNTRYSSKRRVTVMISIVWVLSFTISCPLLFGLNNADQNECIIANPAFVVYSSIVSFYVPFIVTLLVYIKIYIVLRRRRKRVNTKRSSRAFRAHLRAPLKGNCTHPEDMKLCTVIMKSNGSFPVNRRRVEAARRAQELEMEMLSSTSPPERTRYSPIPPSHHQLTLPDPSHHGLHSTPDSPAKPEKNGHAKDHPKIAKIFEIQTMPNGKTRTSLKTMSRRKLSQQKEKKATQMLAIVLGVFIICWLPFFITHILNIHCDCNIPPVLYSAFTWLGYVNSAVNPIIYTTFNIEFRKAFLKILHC
Gonadotropin-releasing hormone receptor (Homo sapiens), sequence (P30968 whole entry, looked up): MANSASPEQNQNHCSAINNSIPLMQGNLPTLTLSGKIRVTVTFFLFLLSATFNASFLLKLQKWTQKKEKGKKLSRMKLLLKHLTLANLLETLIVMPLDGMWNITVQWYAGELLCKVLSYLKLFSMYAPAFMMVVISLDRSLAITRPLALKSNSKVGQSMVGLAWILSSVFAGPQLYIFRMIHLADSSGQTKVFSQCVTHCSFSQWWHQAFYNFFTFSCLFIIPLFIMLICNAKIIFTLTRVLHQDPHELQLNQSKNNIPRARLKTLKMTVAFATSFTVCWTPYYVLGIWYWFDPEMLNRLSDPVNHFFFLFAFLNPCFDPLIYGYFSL

Regarding `CCc1ccc(C(=O)NN(C(=O)c2cc(C)cc(C)c2)C(C)(C)C)cc1`, the Potency result in [1], in assay [2], in assay [3], in assay [4], in assay [5] and in assay [6] was “inactive” throughout. The Potency entry in assay [7], in assay [8], in assay [9], in [10], in [11] and in assay [13] was “inactive” in each case. The Potency entry in [14], in [15] and in assay [16] was “inactive” in each case. Moreover, in assay [12], the Potency is 2.98 µM (active).

For the compound `Oc1cccc(Cl)c1`, the Potency entry in assay [1], in assay [2], in assay [3], in assay [4], in [5] and in assay [6] was “inactive” throughout. The Potency entry in [7], in assay [8], in [9], in assay [10], in assay [11] and in assay [12] was “inactive” each time. For the same compound, the Potency result in assay [13], in assay [17], in assay [18], in [14], in assay [15] and in [16] was “inactive” each time.

On to `Oc1ccc(I)cc1`, for which the Potency entry in [1], in assay [2], in [3], in [4], in [5] and in assay [6] was “inactive” in each case. The Potency entry in assay [7], in assay [8], in assay [9], in [19], in [10] and in assay [11] was “inactive” in each case. The Potency entry in assay [13], in assay [17], in assay [18], in assay [14], in assay [15] and in [16] was “inactive” in each case.

On to `CC[N+]1(C)CCCC(OC(=O)C(O)(c2ccccc2)c2ccccc2)C1` (stereo unspecified), for which the Potency result in assay [1], in [2], in [3], in assay [4], in [5] and in assay [6] was “inactive” in each case. Besides, the Potency entry in assay [7], in assay [8], in assay [20], in [19], in [10] and in [11] was “inactive” each time. Moreover, the Potency entry in [13], in assay [17], in assay [18], in [14], in [15] and in assay [16] was “inactive” throughout.

Consider `CCOC(=O)NC(=S)Nc1ccccc1NC(=S)NC(=O)OCC`, for which the Potency entry in assay [1], in [3], in assay [4], in assay [5], in [6] and in [7] was “inactive” in each case. Also, the Potency entry in [8], in [9], in assay [10], in assay [12], in [13] and in assay [14] was “inactive” each time. The Potency entry in [16] is “inactive”. The Potency in [2] is 54.5 µM (active).

In the case of `Cn1cc(C2=C(c3cn(C4CCN(Cc5ccccn5)CC4)c4ccccc34)C(=O)NC2=O)c2ccccc21`, in assay [1], the Potency was 4.22 µM (active). Also, the Potency entry in assay [2], in assay [3], in assay [4], in [5], in assay [6] and in assay [7] was “inactive” throughout. Further, the Potency entry in assay [8], in assay [9], in assay [10], in [12], in [13] and in assay [14] was “inactive” each time. Besides, the Potency result in assay [16] is “inactive”.

As to `O=c1[nH]c2ccccc2n1C1CCNCC1`, the Potency entry in assay [1], in [2], in assay [3], in assay [4], in assay [5] and in [6] was “inactive” each time. In addition, the Potency entry in [7], in [8], in [20], in [19], in assay [10] and in assay [11] was “inactive” each time. Moreover, the Potency result in assay [12], in assay [13], in [17], in [18], in assay [15] and in assay [16] was “inactive” throughout.

For `Cc1ccccc1C(=O)Nc1cccc(OC(C)C)c1`, the Potency entry in assay [1], in assay [2], in assay [3], in [4], in assay [5] and in assay [6] was “inactive” in each case. Further, the Potency entry in assay [7], in assay [8], in assay [9], in assay [10], in [11] and in assay [12] was “inactive” in each case. Besides, the Potency entry in assay [14], in [15] and in assay [16] was “inactive” throughout.
